Assay outcomes (PubChem)
An excerpt weighted towards active compounds, which were near 1.2% of everything screened.
GCN5L2 inh – inhibitors of human GCN5L2 histone acetyltransferase; Q92830; GCN5L2 HAT assay, ThioGlo1 CoA-SH fluorescence; Potency, µM (titrated, usually from 58.9 µM), for inactives: at the top dose activity change, negative = inhibition, hits mostly inhibitors; 0.21% of 390,000 active; AID 504327
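Enzyme at 20nM final was mixed with library compounds for 15 min at room temperature. Peptide H3(1-25) at 75uM, acetyl-CoA at 70uM and ThioGlo1 at 50uM were then added. Plates were read immediately and after 20 min (Ex340nm/Em540nm).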
VDR inh – blocks the human vitamin D receptor; P11473; VDR-SRC2-3 peptide fluorescence polarization, 2 h; Potency, µM, for the others: max response, negative = inhibition, most hits filed as inhibitors; 0.93% of 400,000 active
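VDR–SRC2-3 interaction, FP format. Cmpds 23 nl via pintool, brief spin, 2 h ambient incubation.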
RGS12 GoLoco inh – RGS12 GoLoco-Gai1 interaction inhibition; Gai1:RGS12 GoLoco peptide FP, rhodamine, 10 min; Potency, µM (titrated, usually from 61.6 µM), without a hit: at the highest dose activity, negative = inhibition, most hits filed as inhibitors; 0.44% of 230,000 active; AID 880; active = well fitted inhibition curve with a large enough effect, not every such curve was filed as active; inactive = no such curve, though single readings can be large or run the other way; note: nearly all actives have a fitted effect of over 30% in size
Target sequence (P63096 whole entry, looked up): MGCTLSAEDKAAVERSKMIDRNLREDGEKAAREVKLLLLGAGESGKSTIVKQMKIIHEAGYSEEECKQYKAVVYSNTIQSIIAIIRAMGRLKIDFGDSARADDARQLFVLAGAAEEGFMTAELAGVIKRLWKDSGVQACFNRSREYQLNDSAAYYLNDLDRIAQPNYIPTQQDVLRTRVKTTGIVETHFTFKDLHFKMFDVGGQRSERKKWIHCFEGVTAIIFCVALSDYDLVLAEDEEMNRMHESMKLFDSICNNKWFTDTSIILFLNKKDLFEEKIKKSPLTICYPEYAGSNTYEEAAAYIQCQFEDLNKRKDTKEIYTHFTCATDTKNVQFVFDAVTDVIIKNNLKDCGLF
TRb-SRC2 inh – TRbeta-SRC2 interaction inhibition. Potency, µM (doses to about 106 µM), for the others: top-dose activity change, negative = inhibition, most hits filed as inhibitors. TRbeta-SRC2 peptide binding, fluorescence polarization; receptor liganded with 1 µM T3. 0.065% of 280,000 active. P10828. AID 1469;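 note: plate controls were bound peptide for no effect and peptide without receptor for full effect; nearly all actives have a fitted effect of over 50% in size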
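Assay buffer: 20 mM Tris-HCl, 100 mM NaCl, 10% glycerol, 1 mM EDTA, 0.01% NP-40, 1 mM DTT, 1 uM T3, 5% DMSO; TRb LBD 0.6 uM, Texas Red SRC2 20 nM; FP after 5 hr.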
TR SRC2 fluor cs – alters Texas Red total fluorescence, flagging assay interference. TRb/SRC2 Texas Red total fluorescence interference. Potency, µM (doses to about 106 µM), for inactives: top-dose fluorescence change, negative = quenching. 0.29% of 280,000 active. AID 1479; active = well fitted curve in either direction with a large enough effect; inconclusive = small, poorly fitted or top-dose-only effect
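Human TRb ligand-binding domain at 0.6 uM with 20 nM Texas Red SRC2 peptide in Tris buffer containing 1 uM T3 and 5% DMSO, incubated with compound 5 h at ambient temperature. Total fluorescence (555/632 nm) calculated as parallel + 2 × perpendicular.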
Starred values were filed as active, the others as inactive; ? = inconclusive; nt = not tested or not shown; ! = repeats disagree; [ ] = dose if it differs, or a comment. Unless noted, calls come from the whole dose curve; as a rule, active = well fitted curve in the direction sought with a large enough effect; inconclusive = small, poorly fitted or top-dose-only effect, or another doubt; inactive = no such curve, though single readings can be large; an effect the other way counts as inactive or inconclusive. Unless noted, % is set by controls: 0 for no effect and ±100 for the full control effect; potency is the fitted concentration of half-maximal effect.

SMILES	GCN5L2 inh	VDR inh	RGS12 GoLoco inh	TRb-SRC2 inh	TR SRC2 fluor cs
CN1/C(=C\C=C2/SC(=S)N(CC(=O)O)C2=O)C(C)(C)c2ccccc21	-23%	0%	-144%	?	45µM*[fluorescent]
Cc1ccco1	nt	nt	12%	-4%	0%
COc1ccc(CCNc2nc(-c3ccc(F)cc3)c(CC(=O)O)s2)cc1OC	-6%	79µM*	nt	nt	nt
O=C1N=C(N2CCOCC2)S/C1=C/c1ccc(-c2ccc(F)cc2)o1	22µM*	-5%	9%	0%	-13%
Cc1ccc(C)c(S(=O)(=O)NCc2cccnc2)c1	3%	-2%	12%	-8%	-6%
O=C(NCc1ccc(F)cc1)C1CCCN(c2ncnc3onc(-c4ccc(F)cc4)c23)C1 (configuration not stated)	-6%	7%	nt	-28%	16µM*[quencher]
CN(C)C(=O)c1ccc(-c2nc(N(C)C)c3ccccc3n2)cc1	-3%	8%	2%	6%	-2%
O=c1c2c3c(sc2nc2n1CCCCC2)CCC3	?	-16%	6%	-8%	-7%
COc1ccc(N2CCN(c3ccc(C(N)=O)cc3[N+](=O)[O-])CC2)cc1	-2%	12%	8%	-4%	-3%
Cc1[nH]n(-c2ccccc2)c(=O)c1C(c1ccccc1[N+](=O)[O-])C(C#N)C#N (configuration not stated)	1%	89µM*	nt	nt	nt
CC1CC(C)CN(c2oc(-c3ccc(OCc4ccccc4Cl)cc3)nc2C#N)C1 (configuration not stated)	nt	-11%	nt	nt	nt
Cc1sc(N)c(C(=O)c2cccc(C(F)(F)F)c2)c1C	?	25µM*	39%	-3%	-1%
COc1ccc(C2=NS(=O)(=O)N(C)C(C(=O)Nc3cc(C)ccc3O)=C2)cc1OC	35µM*!	-4%	nt	0%	0%
CCOC(=O)c1c(C)oc2c1c1c(c3ccccc32)OCN(CCCC(=O)O)C1	?	89µM*	-6%	-1%	-3%
CCN1CC2=C(OC(N)=C(C#N)C2c2cccs2)/C(=C/c2cccs2)C1 (configuration not stated)	-3%	0%	57%	-17%	-2%
CN(Cc1cc(C(C)(C)C)cc(Br)c1O)Cc1cc(C(C)(C)C)cc(Br)c1O	nt	nt	-1%[14.2 µM]	nt	nt
CCOC(=O)c1c2c3c(cccc3n(C)c1=O)C(=O)c1ccccc1-2	-20%	2%	nt	nt	nt
Cc1ccc(-c2cc(C3C4C=CCC(C)C4C(=O)N3Cc3ccccc3)ccc2F)cc1 (configuration not stated)	nt	-2%	nt	3%	-1%
CCCCCCCC/C=C\CCCCCCCCCCCCC	nt	nt	nt	-3%[201 µM]	-1%[201 µM]
Cn1c(=O)c2[nH]c(SCCN3CCOCC3)nc2n(C)c1=S	nt	28µM*	0%[14.2 µM]	nt	nt
CCOC(=O)CSc1nc2c(sc(=S)n2-c2ccccc2OC)c(=O)n1-c1ccccc1OC	-9%	-9%	nt	nt	nt
Cc1ccc(CNC(=O)c2c[nH]n3c(=O)c(Cc4ccc(F)cc4Cl)c(C)nc23)cc1	35µM*	-8%	nt	3%	-11%
COc1ccccc1CNc1ncnc2ccc(-c3ccccc3C#N)cc12	-10%	-20%	-3%	nt	nt
C=C1CCC[C@]2(C)C[C@H]3OC(=O)[C@H](CNCCc4ccccc4OC)C3CC12 (some centres not stated)	nt	-15%	2%	2%	-1%
Cc1ccc(N2C3=C(C(=O)CC(C)(C)C3)C(c3cn(C)nc3C)C3=C2CC(C)(C)CC3=O)cc1	nt	20µM*	nt	nt	nt
SMILES	GCN5L2 inh	VDR inh	RGS12 GoLoco inh	TRb-SRC2 inh	TR SRC2 fluor cs
CC1=NN(c2ccccc2)C(=O)/C1=C/c1cccs1	-4%	79µM*	8%	-21%	-2%
S=C(Nc1cccc(Cl)c1)Nc1cccc2cnccc12	-3%	71µM*	3%	16%	0%
CN(C)CCCNc1cc(O)c2c(c1O)C(=O)c1ccccc1C2=O	nt	nt	3.5µM*	nt	nt
CCOC(=O)C1Nc2ccc(C(F)(F)F)cc2C2c3ccccc3CC12 (configuration not stated)	nt	50µM*	nt	nt	nt
O=C(Nc1ccccc1N1CCCC1)c1ccc([N+](=O)[O-])o1	0%	32%	nt	nt	nt
Cc1occc1C(=O)Nc1cccc([N+](=O)[O-])c1	-2%	22µM*	9%	-1%	-2%
COc1ccc(N2C(S)=C(C#N)C(=O)NC2c2ccc(OC)c(OC)c2)cc1 (configuration not stated)	-5%	40µM*	-1%	0%	1%
COC(=O)C1=C(C(=O)OC)[C@@H]2Nc3ccccc3[C@@]23C[C@@H](C(=O)OC)N(S(=O)(=O)c2ccc(Br)cc2)C3=N1	nt	nt	-2%[14.2 µM]	9%[11.2 µM]	-5%[11.2 µM]
C1CCC2(CCCCO2)OC1	nt	nt	nt	-4%[201 µM]	-1%[201 µM]
CC(C)=CCC1=C(O)c2ccccc2C(=O)C1=O	0%	25µM*	-23%	-8%	-2%
CCOC(=O)c1c(C)oc2c1c(C(c1cccnc1)N1CCN(C)CC1)c(O)c1ccccc12 (configuration not stated)	-7%	nt	-2%	-6%	-5%
Cc1ccc(/C=c2\sc3nc(-c4cccs4)nn3c2=O)o1	?	35µM*	90%	-13%	4%
CCOC(=O)Cn1c2ccc(F)cc2c2nc(C)sc21	3%	?	8%	-2%	-1%
Oc1ccc(N2CCN(C(c3ccc(Cl)cc3)c3nnnn3Cc3ccc(F)cc3)CC2)cc1 (configuration not stated)	nt	-10%	nt	nt	nt
CC(=O)[C@]1(O)Cc2c(O)c3c(c(O)c2[C@@H](O[C@H]2C[C@H](N)[C@H](O)[C@H](C)O2)C1)C(=O)c1c(O)cccc1C3=O	-14%	1%	0.79µM*	22µM*	45µM*[fluorescent]
CCCCC(C)/C=C(C)/C=C(\C)C(=O)NC1=CC(O)(/C=C/C=C/C=C/C(=O)NC2=C(O)CCC2=O)C2OC2C1=O (configuration not stated)	?	?	nt	-13%	-18%
CN1CCN(C(=O)Cn2c(-c3cccs3)cc3cc(Cl)ccc32)CC1	-6%	14%	nt	-28%	112µM*[quencher]
Cc1cccc(NC(=O)N(C)Cc2cccs2)c1	32µM*	19%	1%	-6%	1%
COc1ccccc1OCCCn1c(C2CC(=O)N(c3ccc(F)cc3)C2)nc2ccccc21 (configuration not stated)	-3%	14%	nt	-6%	-1%
COc1ccc(C2Nc3ccccc3C(=O)N2c2ccccc2F)cc1COc1ccc(NC(C)=O)cc1 (configuration not stated)	nt	-7%	nt	nt	nt
N#CC1=C(S)N(c2ccccc2)C2(CCCCC2)NC1=O	-10%	35µM*	-8%	4%	-5%
C[C@]12C=CC(=O)N[C@@H]1CC[C@@H]1C2CC[C@]2(C)C(C(=O)Nc3cc(C(F)(F)F)ccc3C(F)(F)F)CC[C@@H]12 (some centres not stated)	12%	12%	13%	-1%	-1%
CC(=O)c1cnc2c(C(=O)O)cnn2c1C	35%	12%	9%	-2%	-5%
N#C/C(=C/c1ccncc1)c1nc2ccccc2s1	1%	71µM*	27%	7%	-3%
CCS(=O)(=O)N1CC(=O)N(c2ccc(C)c(C)c2)C(C)(C(=O)NC2CCCCCC2)C1 (configuration not stated)	-4%	8%	nt	1%	2%
